Assay outcomes (PubChem)
Rows were chosen to be rich in hits. Some 22% of all compounds tested hit in one or more screens of this group.
Shiga inhibitor – Shiga toxin inhibition | Vero cells, Shiga toxin protein synthesis inhibition reporter | inhibition, % at 38.7 µM | 290,000 compounds, 9.2% hits; in the data active = inhibition mostly above about 28%, no sharp cut-off; inactive = mostly below about 43%; also: 0% is about no effect
Pf growth 96h – P. falciparum growth inhibition at 96 hours. P. falciparum luciferase reporter growth, 96 h. Potency, µM (highest dose often 28.7 µM), inactives show top-dose activity change, negative = inhibition, actives largely listed as inhibitors. 320,000 compounds, 6.9% hits; also: potency is read from the fitted curve at half-maximal effect; % is scaled to controls: 0 for no effect and ±100 for the full control effect
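P. falciparum expressing integrated firefly luciferase grown in erythrocytes (2% hematocrit, 0.05% parasitemia final) with compounds for 96 hours at 37 C, 5% CO2. Growth inhibition read as loss of luminescence after adding luciferase detection reagent.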
Pf growth 48h – inhibits P. falciparum growth in the first generation, 48 h | P. falciparum luciferase growth in erythrocytes, 48 h | Potency, µM (titrated, usually from 28.7 µM), inactives show at the highest dose activity change, negative = inhibition, hits mostly inhibitors | 310,000 compounds, 5.9% hits | AID 504832; also: potency is read from the fitted curve at half-maximal effect; % is scaled to controls: 0 for no effect and ±100 for the full control effect
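Firefly luciferase activity from engineered P. falciparum reports growth; inhibitors lower the luminescent signal. Cultures contained 2% hematocrit erythrocytes at 0.1% final parasitemia.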
Cycloheximide cs – counter-screen hit for Shiga toxin inhibitors, cycloheximide. max response, %. AID 2314. cell reporter, cycloheximide protein synthesis inhibition counterscreen. 300,000 compounds, 12% hits; in the data active = max response mostly above about 13%, no sharp cut-off; inactive = mostly below about 14%; also: read at 38.3 µM for the half of the compounds with a filed dose; 0% is about no effect
LmPK inh – blocks Leishmania mexicana pyruvate kinase activity; Q27686; purified LmPK, Kinase-Glo ATP luminescence, 1 h; Potency, µM (doses to about 57.5 µM), for the others: at the highest dose activity change, negative = inhibition, hits mostly inhibitors; 290,000 compounds, 0.37% hits; AID 1721; also: potency is read from the fitted curve at half-maximal effect; % is scaled to controls: 0 for no effect and ±100 for the full control effect
Target sequence (Q27686 whole entry, looked up): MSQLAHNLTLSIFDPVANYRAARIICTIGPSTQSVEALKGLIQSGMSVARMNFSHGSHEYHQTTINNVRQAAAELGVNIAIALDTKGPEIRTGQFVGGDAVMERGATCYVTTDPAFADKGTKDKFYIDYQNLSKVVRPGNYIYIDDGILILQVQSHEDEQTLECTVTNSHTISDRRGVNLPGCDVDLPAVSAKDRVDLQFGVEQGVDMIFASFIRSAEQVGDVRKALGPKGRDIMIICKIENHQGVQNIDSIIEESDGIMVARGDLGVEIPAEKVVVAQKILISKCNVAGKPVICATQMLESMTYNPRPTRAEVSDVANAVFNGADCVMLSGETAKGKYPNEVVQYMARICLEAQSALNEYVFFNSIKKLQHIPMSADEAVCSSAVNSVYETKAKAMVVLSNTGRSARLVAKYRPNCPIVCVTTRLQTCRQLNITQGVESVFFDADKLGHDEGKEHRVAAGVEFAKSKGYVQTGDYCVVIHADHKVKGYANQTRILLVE
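Purified LmPK (0.1 nM) with 0.5 mM PEP and 0.1 mM ADP in imidazole buffer pH 7.2 with MgCl2/KCl, 1 h at room temperature. ATP formed was read by luciferase luminescence and normalized to no-enzyme and uninhibited controls.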
* = called active by the depositor; ? = inconclusive; · = no result given. Unless noted, calls follow the shape of the dose curve; as a rule, active = well fitted inhibition curve with a large enough effect; inconclusive = small, poorly fitted or top-dose-only effect, or another doubt; inactive = no such curve, though single readings can be large or run the other way.

SMILES	Shiga inhibitor	Pf growth 96h	Pf growth 48h	Cycloheximide cs	LmPK inh
Cc1ccccc1SC1CCN(Cc2nc(C3CC3)no2)CC1	25	?	-1%	19*	5%
CC(C)CN(CCNC(=O)CN1N=C(c2ccc(Cl)cc2)CCC1=O)CC(C)C	-3	28%	-20%	-1	0%
O=C(O)Cc1ccc(C(=O)c2cccs2)s1	27	10µM*	18%	16	?
COc1ccc(CCNC(=O)CN2C(=O)c3cccc4cccc(c34)C2=O)cc1OC	-3	10µM*	12%	-3	0%
CC(C)Oc1cccc(C(=O)Nc2ccc(Br)cc2F)c1	107*	1%	343%	65*	0%
COC(=O)c1ccc(CSc2ncnc3c2oc2ccccc23)o1	61	-4%	-6%	-5	2%
Cc1cccc(NC(=O)Cc2nc(-c3c[nH]c(C(=O)N4CCCC4)c3)cs2)c1	·	?	12µM*	·	·
CC(=O)CSc1ncnc2c1oc1ccccc12	23	86%	76%	12*	-6%
O=C(Nc1ccc2c(c1)OCO2)c1ccc(Cl)cc1Cl	-12	?	?	-2	-9%
COc1ccc(/C=C(/C(=O)c2cccs2)N2C=CC=CC2=C(C#N)C#N)cc1	47*	57%	68%	41*	-5%
N=C(SC1CC(=O)N(c2ccc(F)cc2)C1=O)N1N=C(c2ccccc2)CC1c1ccccc1 (configuration not stated)	4	33%	2.1µM*	-2	4%
COc1ccc(CCN2CCCC(CN(C)Cc3cc(Cl)c(O)c(OC)c3)C2)cc1 (configuration not stated)	-7	106%	2.3µM*	-2	1%
Cc1cc(C(=O)CN2CC(C)OC(C)C2)c(C)n1-c1ccccc1 (configuration not stated)	50*	-8%	-18%	13*	-2%
O=C(CSc1nccn1Cc1ccco1)Nc1ccccc1C(F)(F)F	21	-2%	7%	28*	-8%
COc1ccc(S(=O)(=O)N(C)CC(=O)N2CCCCCC2)cc1OC	-10	9.3µM*	-4%	5	0%
CCOc1ccc(NC(=S)N(CCOC)C2CCN(C(C)C)CC2)cc1	-6	?	10%	-1	1%
COc1cccc(Oc2ccc(C(F)(F)F)cc2NC(=O)C2=COCCO2)c1	8	7.4µM*	?	-3	-2%
O=C(NCC1CCCO1)c1ccc2c3n(nc2c1)-c1ccccc1CO3 (configuration not stated)	54*	3%	199%	52*	-29%
COc1ccc2sc(NC(=O)CC(C)C)nc2c1	94*	?	48%	39*	0%
Cc1cc(C)n2nc(-c3ccc(Br)cc3)cc2n1	·	16%	157%	26*	5%
O=C(O)COc1ccccc1/C=N/NC(=O)CSc1nnc(-c2ccc(Cl)cc2)n1C1CCCCC1	-2	?	-12%	-3	0%
O=C(COC(=O)c1ccccc1)NC1CCCC1	109*	88%	97%	84*	-7%
CCOc1ccccc1NC(=O)CCCn1cc([N+](=O)[O-])cn1	3	3.3µM*	11%	9	19%
CC(C)(C)c1ccc(-n2nc(C#N)c(Cl)cc2=O)cc1	-22	?	-17%	-17	1%
COc1cc(/C=N\NC(=O)c2cccc(Cl)c2)ccc1Oc1ccc([N+](=O)[O-])cn1	54*	2%	?	17*	-2%
CC(C)c1nc(SCC(=O)c2ccc(F)cc2)c2ccccc2n1	31	-34%	?	20*	1%
C=CCNCCCCOc1c(Cl)cc(C)cc1Br	-5	-60%	9.3µM*	-7	2%
COc1ccc(CNC(=O)c2nn(-c3ccccc3)cc2OC)cc1	-12	-16%	?	-1	-4%
NC(=O)NC(CCC(=O)O)C(=O)O (configuration not stated)	·	15%	-3%	·	·
Cc1c(-c2cc(C(=O)O)no2)cnn1C	50*	30%	2%	29*	5%
